# Inconclusive results are not listed. Where a structure was tested more than once in an assay, its records may differ in their call. Active and inactive are the calls of the source. The calls were made as follows, unless noted: active = hit-call score of the fitted dose curve at least 0.9, where 1 is the maximum; inconclusive = response in the unintended direction; inactive = score below 0.9.
# Key:
# [1] = biological target: human Peroxisome Proliferator-activated Receptor alpha (PPARa), PPARA (gene 5465) (UniProt Q07869); experiment: ATG_PPARa_TRANS: Attagene TRANS-FACTORIAL HepG2 Assay for human Peroxisome Proliferator-activated Receptor alpha (PPARa) (AID 2283001)
# Method in brief: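 Transfected HepG2 cells treated with test chemical for 24 h. RNA isolated, reverse-transcribed with oligo(dT), PCR-amplified, FAM-labelled and HpaI-digested. Fragments sized by capillary electrophoresis; gain-of-signal fit relative to DMSO.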
# [2] = biological target: human Retinoic Acid Receptor beta (RARb), RARB (gene 5915) (UniProt P10826); experiment: ATG_RARb_TRANS: Attagene TRANS-FACTORIAL HepG2 Assay for human Retinoic Acid Receptor beta (AID 2283004)
# Method in brief: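 HepG2 cells were transiently transfected with GAL4-UAS reporter units that report activity of exogenous chimeric NR-Gal4 proteins, then exposed to compound for 24 h. Reporter mRNA was quantified by RT-PCR with capillary electrophoresis fluorescence, as gain of signal over DMSO.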
# [3] = biological target: Retinoic acid receptor alpha (Homo sapiens) (UniProt P10276); experiment: ATG_RARa_TRANS: Attagene TRANS-FACTORIAL HepG2 Assay for human Retinoic Acid Receptor alpha (RARa) (AID 2283005)
# Method in brief: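 Reporter transcripts, measured by RT-PCR with fluorescent labeling and capillary electrophoresis after 24 h dosing, reflect activity of an exogenous human RARa–GAL4 fusion in transiently transfected HepG2. Fitted for increase relative to DMSO.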
# [4] = biological target: Peroxisome proliferator-activated receptor gamma (Homo sapiens) (UniProt P37231); experiment: ATG_PPARg_TRANS: Attagene TRANS-FACTORIAL HepG2 Assay for human Peroxisome Proliferator-activated Receptor-gamma (PPARg) (AID 2283007)
# Method in brief: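 Gain-of-signal endpoint relative to DMSO, derived from reporter mRNA levels quantified by RT-PCR and capillary electrophoresis. Cells were HepG2 transiently expressing a chimeric NR-Gal4 construct with GAL4-UAS reporters, exposed to chemicals for 24 h.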
# [5] = biological target: human Retinoic Acid Receptor gamma (RARg), RARG (gene 5916) (UniProt P13631); experiment: ATG_RARg_TRANS: Attagene TRANS-FACTORIAL HepG2 Assay for human Retinoic Acid Receptor gamma (RARg) (AID 2283009)
# Method in brief: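 Gain-of-signal relative to DMSO is reported from fluorescent capillary electrophoresis of RT-PCR reporter products. These came from HepG2 cells expressing transfected RARg-GAL4 chimeras with UAS reporters, harvested 24 h after dosing.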
# [6] = biological target: human RAR-related Orphan Receptor gamma (RORg), RORC (gene 6097) (UniProt P51449); experiment: ATG_RORg_TRANS: Attagene TRANS-FACTORIAL HepG2 Assay for human RAR-related Orphan Receptor gamma (RORg) (AID 2283011)
# Method in brief: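 HepG2 cells transiently transfected with GAL4-UAS reporter units and chimeric RORg-Gal4 construct; after 24 h chemical exposure, reporter mRNA measured by RT-PCR with fluorescent capillary electrophoresis, gain of signal fitted against DMSO.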
# [7] = biological target: Retinoic acid receptor RXR-alpha (Homo sapiens) (UniProt P19793); experiment: ATG_RXRa_TRANS: Attagene TRANS-FACTORIAL HepG2 Assay for human Retinoid X Receptor alpha (RXRa) (AID 2283012)
# Method in brief: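 Chimeric NR-GAL4 trans-activation in HepG2, 24 h treatment; reporter transcripts quantified by fluorescence on capillary electrophoresis, analysed for upward change from DMSO.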
# [8] = biological target: human Retinoid X Receptor beta (RXRb), RXRB (gene 6257) (UniProt P28702); experiment: ATG_RXRb_TRANS: Attagene TRANS-FACTORIAL HepG2 Assay for human Retinoid X Receptor beta (RXRb) (AID 2283013)
# Method in brief: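 After a 24 h incubation with test chemical, transfected HepG2 cells carrying NR-Gal4 fusions and GAL4-UAS reporter transcription units yield RNA whose reporter cDNA is FAM-labelled, HpaI-cut and sized by capillary electrophoresis; increases over DMSO are scored.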
# [9] = biological target: Nuclear receptor subfamily 1 group I member 2 (Homo sapiens) (UniProt O75469); experiment: ATG_PXR_TRANS: Attagene TRANS-FACTORIAL HepG2 Assay for human Pregnane X Receptor (PXR) (AID 2283008)
# Method in brief: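 HepG2 transfected (FuGene 6) with GAL4-UAS reporter units + PXR-Gal4 chimera; dosed 24 h. Total RNA → oligo(dT) RT → PCR → 6-FAM primer extension → HpaI cut → CE. Gain-of-signal vs DMSO.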
# [10] = biological target: human RAR-related Orphan Receptor beta (RORb), RORB (gene 6096) (UniProt Q92753); experiment: ATG_RORb_TRANS: Attagene TRANS-FACTORIAL HepG2 Assay for human RAR-related Orphan Receptor beta (RORb) (AID 2283010)
# Method in brief: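 Multiplexed transcription-factor reporter assay: HepG2 cells transiently carrying NR-Gal4/GAL4-UAS constructs, 24 h treatment, mRNA quantified by RT-PCR plus capillary electrophoresis fluorescence; activity scored as induction over DMSO.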
# [11] = biological target: human Peroxisome Proliferator-activated Receptor delta (PPARd), PPARD (gene 5467) (UniProt Q03181); experiment: ATG_PPARd_TRANS: Attagene TRANS-FACTORIAL HepG2 Assay for human Peroxisome Proliferator-activated Receptor delta (PPARd) (AID 2283002)
# Method in brief: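 Transient HepG2 transfection (multiple GAL4-UAS RTUs, chimeric receptor-Gal4); 24 h dosing; total RNA → oligo(dT) RT → PCR → 6-FAM primer extension → HpaI cut → CE. Positive direction vs DMSO.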
# [12] = biological target: human Thyroid Receptor alpha (THRa1), THRA (gene 7067) (UniProt P10827); experiment: ATG_THRa1_TRANS: Attagene TRANS-FACTORIAL HepG2 Assay for human Thyroid Receptor alpha (THRa1) (AID 2283014)
# Method in brief: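 HepG2 cells transiently transfected with chimeric NR-Gal4 and GAL4-UAS reporter units, dosed 24 h. Reporter mRNA quantified by RT-PCR, fluorescent labeling, HpaI digestion and capillary electrophoresis; gain-of-signal fit versus DMSO.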
# [13] = BSK_4H_Eotaxin3: BioMAP Diversity Plus: 4H Assay for Eotaxin 3 Biomarker Activity (AID 2283000; active = hit-call score of the fitted dose curve at least 0.9, where 1 is the maximum; inactive = score below 0.9;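 also: CCL26 protein level quantified by ELISA in parallel with SRB cytotoxicity check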); conditions: primary human endothelial cells (HUVEC); actives raise or lower the signal
# Method in brief: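 Eotaxin-3 (CCL26) levels were measured by ELISA in HUVEC primary cultures 24 h post-dosing. Gain or loss of signal was fitted in both directions, with DMSO serving as baseline and negative control.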
# [14] = read-out: Intercellular Adhesion Molecule 1 (ICAM1), ICAM1 (gene 3383); experiment: BSK_3C_ICAM1: BioMAP Diversity Plus: 3C Assay for Intercellular Adhesion Molecule 1 (ICAM1) Biomarker Activity (AID 2283003; active = hit-call score of the fitted dose curve at least 0.9, where 1 is the maximum; inactive = score below 0.9); conditions: primary human endothelial cells (HUVEC); actives raise or lower the signal
# Method in brief: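 Using DMSO as baseline, bidirectional curve fitting was applied to ICAM-1 ELISA signals from HUVEC in the 3C system, measured 24 h after compound addition.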
# [15] = BSK_3C_Proliferation: Cell Proliferation Assessment in the BioMAP Diversity Plus: 3C Assay (AID 2283006; active = hit-call score of the fitted dose curve at least 0.9, where 1 is the maximum; inactive = score below 0.9); conditions: primary human endothelial cells (HUVEC)
# Method in brief: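 Measured here: sulforhodamine B (0.1%) staining of TCA-fixed sub-confluent umbilical vein endothelial cultures 48 h post-dosing, absorbance 560 nm. DMSO served as negative control and baseline; both signal gain and loss were modelled.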
# [16] = read-out: E-selectin (Homo sapiens) (UniProt P16581); experiment: BSK_3C_Eselectin: BioMAP Diversity Plus: 3C Assay for Eselectin Biomarker Activity (AID 2283015; active = hit-call score of the fitted dose curve at least 0.9, where 1 is the maximum; inactive = score below 0.9;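 also: cell surface E-selectin protein quantified by ELISA 24 h after dosing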); conditions: primary human endothelial cells (HUVEC); actives raise or lower the signal
# Method in brief: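 Primary human umbilical vein endothelial cells (3C system), read 24 h after compound addition; E-selectin measured by ELISA. Bidirectional curve fitting against DMSO baseline; cytotoxicity by parallel SRB total-protein staining.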
# [17] = read-out: Interleukin-1 alpha (IL1a), IL1A (gene 3552); experiment: BSK_BE3C_IL1a: BioMAP Diversity Plus: BE3C Assay for Interleukin-1 alpha (IL1a) Biomarker Activity (AID 2283016; active = hit-call score of the fitted dose curve at least 0.9, where 1 is the maximum; inactive = score below 0.9); conditions: primary human bronchial epithelial cells; actives raise or lower the signal
# Method in brief: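 Measured in human lung primary bronchial epithelial cells: IL-1a by ELISA at 24 h after dosing, with bidirectional fitting against DMSO.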
# [18] = read-out: Monocyte Chemoattractant Protein-1 (MCP1), CCL2 (gene 6347); experiment: BSK_3C_MCP1: BioMAP Diversity Plus: 3C Assay for Monocyte Chemoattractant Protein-1 (MCP1) Biomarker Activity (AID 2283017; active = hit-call score of the fitted dose curve at least 0.9, where 1 is the maximum; inactive = score below 0.9); conditions: primary human endothelial cells (HUVEC); actives raise or lower the signal
# Method in brief: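 Human umbilical vein endothelial cells (3C system) exposed to chemicals for 24 h; MCP-1 quantified by ELISA against the DMSO baseline with bidirectional fitting, and parallel SRB staining used to assess cytotoxicity.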
# [19] = read-out: Monocyte Chemoattractant Protein-1 (MCP1), CCL2 (gene 6347); experiment: BSK_4H_MCP1: BioMAP Diversity Plus: 4H Assay for Monocyte Chemoattractant Protein-1 (MCP1) Biomarker Activity (AID 2283018; active = hit-call score of the fitted dose curve at least 0.9, where 1 is the maximum; inactive = score below 0.9); conditions: primary human endothelial cells (HUVEC); actives raise or lower the signal
# Method in brief: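 Primary human umbilical vein endothelium is exposed to chemical for 24 h before MCP-1 is assayed by ELISA. Concentration-response fitted bidirectionally relative to DMSO.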
# [20] = read-out: Human Leukocyte Antigen - DR isotype (HLADR), HLA-DRA (gene 3122); experiment: BSK_3C_HLADR: BioMAP Diversity Plus: 3C Assay for Human Leukocyte Antigen - DR isotype (HLADR) Biomarker Activity (AID 2283019; active = hit-call score of the fitted dose curve at least 0.9, where 1 is the maximum; inactive = score below 0.9;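 also: ELISA of cell-surface HLA-DR on HUVEC 24 h after dosing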); conditions: primary human endothelial cells (HUVEC); actives raise or lower the signal
# Method in brief: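 HUVEC monoculture, HLA-DR measured by ELISA 24 h after chemical dosing. Fitted bidirectionally against DMSO baseline; parallel SRB staining assessed cytotoxicity, with 3C proliferation read by SRB at 48 h.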
# Chain of human RAR-related Orphan Receptor beta (RORb), RORB (gene 6096) (Q92753 whole entry, looked up, the tested form may be a part): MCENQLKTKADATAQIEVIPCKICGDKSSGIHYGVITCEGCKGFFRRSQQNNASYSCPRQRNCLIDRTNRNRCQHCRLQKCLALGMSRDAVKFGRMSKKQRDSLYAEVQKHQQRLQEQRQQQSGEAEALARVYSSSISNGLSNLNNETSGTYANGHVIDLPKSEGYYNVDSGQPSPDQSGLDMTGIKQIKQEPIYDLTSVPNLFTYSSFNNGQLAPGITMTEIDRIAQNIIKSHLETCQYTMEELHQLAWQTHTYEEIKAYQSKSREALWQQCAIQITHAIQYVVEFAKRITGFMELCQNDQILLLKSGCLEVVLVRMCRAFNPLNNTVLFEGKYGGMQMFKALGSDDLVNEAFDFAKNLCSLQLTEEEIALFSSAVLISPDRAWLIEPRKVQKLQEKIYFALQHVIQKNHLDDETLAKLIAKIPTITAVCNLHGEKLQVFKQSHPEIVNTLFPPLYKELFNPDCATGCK
# Chain of Retinoic acid receptor RXR-alpha (Homo sapiens) (P19793 whole entry, looked up, the tested form may be a part): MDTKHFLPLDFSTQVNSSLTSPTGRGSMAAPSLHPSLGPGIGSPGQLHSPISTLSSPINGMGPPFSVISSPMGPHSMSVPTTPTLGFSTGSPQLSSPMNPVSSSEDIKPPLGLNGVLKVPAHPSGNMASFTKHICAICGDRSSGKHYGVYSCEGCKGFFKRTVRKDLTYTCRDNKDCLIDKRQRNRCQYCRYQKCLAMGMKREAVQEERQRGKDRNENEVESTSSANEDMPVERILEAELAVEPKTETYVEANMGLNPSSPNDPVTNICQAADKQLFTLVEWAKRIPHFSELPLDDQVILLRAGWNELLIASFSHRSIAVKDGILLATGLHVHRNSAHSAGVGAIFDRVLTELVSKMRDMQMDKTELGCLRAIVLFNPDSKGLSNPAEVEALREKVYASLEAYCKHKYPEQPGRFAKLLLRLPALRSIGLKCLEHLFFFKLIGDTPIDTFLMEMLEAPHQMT
# Chain of Nuclear receptor subfamily 1 group I member 2 (Homo sapiens) (O75469 whole entry, looked up, the tested form may be a part): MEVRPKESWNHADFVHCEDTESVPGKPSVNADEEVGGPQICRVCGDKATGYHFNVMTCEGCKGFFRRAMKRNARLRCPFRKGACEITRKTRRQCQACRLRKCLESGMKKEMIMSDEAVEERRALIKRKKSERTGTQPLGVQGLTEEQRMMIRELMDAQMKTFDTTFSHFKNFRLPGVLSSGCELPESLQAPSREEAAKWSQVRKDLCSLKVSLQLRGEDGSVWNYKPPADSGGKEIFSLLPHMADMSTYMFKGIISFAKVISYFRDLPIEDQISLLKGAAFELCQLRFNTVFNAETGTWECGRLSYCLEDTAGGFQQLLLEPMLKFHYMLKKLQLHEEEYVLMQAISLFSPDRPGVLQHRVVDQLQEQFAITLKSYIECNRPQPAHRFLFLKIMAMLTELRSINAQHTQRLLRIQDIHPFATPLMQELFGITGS
# Chain of human Retinoic Acid Receptor beta (RARb), RARB (gene 5915) (P10826 whole entry, looked up, the tested form may be a part): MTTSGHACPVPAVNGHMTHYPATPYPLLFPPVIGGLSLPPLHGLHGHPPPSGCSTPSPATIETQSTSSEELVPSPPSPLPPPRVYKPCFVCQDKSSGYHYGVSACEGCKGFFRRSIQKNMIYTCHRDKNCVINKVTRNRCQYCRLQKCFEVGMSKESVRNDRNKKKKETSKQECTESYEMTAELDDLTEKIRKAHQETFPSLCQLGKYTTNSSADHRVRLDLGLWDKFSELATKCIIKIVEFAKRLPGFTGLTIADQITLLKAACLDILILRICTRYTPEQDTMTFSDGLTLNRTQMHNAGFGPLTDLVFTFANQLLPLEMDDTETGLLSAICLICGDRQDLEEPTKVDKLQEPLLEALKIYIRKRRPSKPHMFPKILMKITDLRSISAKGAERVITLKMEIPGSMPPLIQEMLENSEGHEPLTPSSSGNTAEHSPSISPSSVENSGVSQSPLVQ
# Chain of human Retinoid X Receptor beta (RXRb), RXRB (gene 6257) (P28702 whole entry, looked up, the tested form may be a part): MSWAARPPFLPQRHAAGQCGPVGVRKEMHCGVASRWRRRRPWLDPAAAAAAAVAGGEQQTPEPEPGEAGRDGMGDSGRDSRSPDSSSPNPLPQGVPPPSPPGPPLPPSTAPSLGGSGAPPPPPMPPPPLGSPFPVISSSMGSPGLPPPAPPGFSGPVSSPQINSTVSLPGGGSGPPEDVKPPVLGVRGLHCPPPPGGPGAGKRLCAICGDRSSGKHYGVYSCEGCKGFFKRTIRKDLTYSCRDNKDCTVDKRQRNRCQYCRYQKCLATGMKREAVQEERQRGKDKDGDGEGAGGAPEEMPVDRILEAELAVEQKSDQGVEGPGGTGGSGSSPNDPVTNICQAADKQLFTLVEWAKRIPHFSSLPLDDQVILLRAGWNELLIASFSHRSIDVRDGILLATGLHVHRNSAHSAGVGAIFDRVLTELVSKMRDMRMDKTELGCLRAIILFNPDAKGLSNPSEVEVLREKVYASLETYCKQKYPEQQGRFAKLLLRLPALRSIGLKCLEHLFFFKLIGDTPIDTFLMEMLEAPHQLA
# Chain of human Retinoic Acid Receptor gamma (RARg), RARG (gene 5916) (P13631 whole entry, looked up, the tested form may be a part): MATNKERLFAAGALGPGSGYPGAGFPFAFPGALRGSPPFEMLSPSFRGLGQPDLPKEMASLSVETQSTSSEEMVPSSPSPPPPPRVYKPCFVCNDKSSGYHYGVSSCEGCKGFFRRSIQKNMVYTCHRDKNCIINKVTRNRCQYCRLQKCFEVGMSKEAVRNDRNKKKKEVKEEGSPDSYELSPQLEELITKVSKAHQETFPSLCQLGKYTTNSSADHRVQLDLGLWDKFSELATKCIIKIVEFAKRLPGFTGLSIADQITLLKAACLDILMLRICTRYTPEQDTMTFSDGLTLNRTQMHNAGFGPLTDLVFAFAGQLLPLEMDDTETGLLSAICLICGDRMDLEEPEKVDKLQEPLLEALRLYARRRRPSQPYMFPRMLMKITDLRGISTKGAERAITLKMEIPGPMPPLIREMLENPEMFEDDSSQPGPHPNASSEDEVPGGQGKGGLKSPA
# Chain of human Peroxisome Proliferator-activated Receptor delta (PPARd), PPARD (gene 5467) (Q03181 whole entry, looked up, the tested form may be a part): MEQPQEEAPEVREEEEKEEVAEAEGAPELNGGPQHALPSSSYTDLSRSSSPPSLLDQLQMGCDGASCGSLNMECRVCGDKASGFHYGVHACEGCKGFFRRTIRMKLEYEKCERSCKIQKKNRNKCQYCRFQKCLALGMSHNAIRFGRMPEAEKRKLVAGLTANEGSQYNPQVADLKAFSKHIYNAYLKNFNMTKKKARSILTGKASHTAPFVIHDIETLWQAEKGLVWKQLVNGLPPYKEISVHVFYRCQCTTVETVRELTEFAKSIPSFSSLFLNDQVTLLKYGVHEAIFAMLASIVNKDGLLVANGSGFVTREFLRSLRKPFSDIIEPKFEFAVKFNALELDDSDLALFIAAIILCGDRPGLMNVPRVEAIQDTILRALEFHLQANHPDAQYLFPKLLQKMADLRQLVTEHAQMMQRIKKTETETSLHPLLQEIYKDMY
# Chain of Retinoic acid receptor alpha (Homo sapiens) (P10276 whole entry, looked up, the tested form may be a part): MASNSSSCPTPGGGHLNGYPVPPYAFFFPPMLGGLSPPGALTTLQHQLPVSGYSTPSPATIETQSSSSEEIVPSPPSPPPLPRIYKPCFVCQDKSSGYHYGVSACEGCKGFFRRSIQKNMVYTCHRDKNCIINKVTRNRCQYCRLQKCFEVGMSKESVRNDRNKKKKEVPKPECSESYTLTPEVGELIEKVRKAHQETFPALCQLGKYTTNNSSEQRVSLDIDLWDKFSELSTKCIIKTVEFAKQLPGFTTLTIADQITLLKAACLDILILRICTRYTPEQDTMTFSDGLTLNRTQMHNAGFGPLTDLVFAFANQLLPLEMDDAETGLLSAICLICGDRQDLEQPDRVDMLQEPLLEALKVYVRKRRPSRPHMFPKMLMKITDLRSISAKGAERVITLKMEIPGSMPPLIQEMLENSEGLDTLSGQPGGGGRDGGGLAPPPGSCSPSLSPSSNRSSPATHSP
# Chain of human Peroxisome Proliferator-activated Receptor alpha (PPARa), PPARA (gene 5465) (Q07869 whole entry, looked up, the tested form may be a part): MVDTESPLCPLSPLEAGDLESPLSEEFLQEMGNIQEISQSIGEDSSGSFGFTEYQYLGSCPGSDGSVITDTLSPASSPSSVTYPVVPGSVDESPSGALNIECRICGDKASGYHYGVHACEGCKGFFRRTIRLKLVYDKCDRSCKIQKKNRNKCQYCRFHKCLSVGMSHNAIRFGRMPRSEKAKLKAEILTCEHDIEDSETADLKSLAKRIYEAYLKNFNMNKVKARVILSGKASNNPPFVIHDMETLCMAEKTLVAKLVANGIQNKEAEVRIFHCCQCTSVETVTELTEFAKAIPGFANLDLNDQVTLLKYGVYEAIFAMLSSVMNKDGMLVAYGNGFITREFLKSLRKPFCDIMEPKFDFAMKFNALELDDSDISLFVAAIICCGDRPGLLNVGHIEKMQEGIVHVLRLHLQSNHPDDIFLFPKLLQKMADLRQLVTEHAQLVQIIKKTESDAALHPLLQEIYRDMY
# Chain of human RAR-related Orphan Receptor gamma (RORg), RORC (gene 6097) (P51449 whole entry, looked up, the tested form may be a part): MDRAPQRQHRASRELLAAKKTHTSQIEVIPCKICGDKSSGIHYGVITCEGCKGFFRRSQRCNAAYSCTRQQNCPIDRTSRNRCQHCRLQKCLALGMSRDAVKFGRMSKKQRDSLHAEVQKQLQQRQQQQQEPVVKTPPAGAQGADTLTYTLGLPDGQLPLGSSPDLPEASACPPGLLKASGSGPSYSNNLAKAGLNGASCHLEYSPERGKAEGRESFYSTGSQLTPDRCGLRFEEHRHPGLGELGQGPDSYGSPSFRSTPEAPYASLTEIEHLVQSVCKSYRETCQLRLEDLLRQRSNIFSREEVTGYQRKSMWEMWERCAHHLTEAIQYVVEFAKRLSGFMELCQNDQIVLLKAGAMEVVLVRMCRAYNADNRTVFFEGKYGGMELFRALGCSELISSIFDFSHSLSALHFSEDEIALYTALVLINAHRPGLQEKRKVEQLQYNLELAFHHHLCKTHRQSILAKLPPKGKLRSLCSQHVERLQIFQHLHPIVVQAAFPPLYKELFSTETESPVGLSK
structure (smiles),measurement,setting,value
OC[C@@H](O)[C@@H](O)[C@H](O)[C@@H](O)CO,outcome,[1],inactive
same,outcome,[3],inactive
same,outcome,[4],inactive
same,outcome,[5],inactive
same,outcome,[6],inactive
same,outcome,[7],inactive
same,AC50,[8],35.1 µM (active)
same,outcome,[8],inactive
CC/C=C\CCOC(=O)c1ccccc1,outcome,[1],inactive
same,outcome,[2],inactive
same,outcome,[3],inactive
same,outcome,[4],inactive
same,outcome,[9],inactive
same,outcome,[5],inactive
same,outcome,[10],inactive
same,outcome,[7],inactive
same,outcome,[8],inactive
Nc1ccc(Oc2cccc(Oc3ccc(N)cc3)c2)cc1,outcome,[1],inactive
same,AC50,[4],5.29 µM (active)
same,AC50,[9],22.1 µM (active)
same,outcome,[6],inactive
CC/C=C\CCOC(C)=O,outcome,[1],inactive
same,outcome,[9],inactive
same,outcome,[6],inactive
O=S(=O)(O)c1ccc2ccccc2c1,outcome,[1],inactive
same,outcome,[11],inactive
same,outcome,[4],inactive
same,outcome,[10],inactive
same,outcome,[7],inactive
same,outcome,[12],inactive
O=C(OCCOCCOCCOC(=O)c1ccccc1)c1ccccc1,outcome,[2],inactive
same,outcome,[4],inactive
same,outcome,[6],inactive
same,outcome,[8],inactive
CCCCCCOC(=O)c1ccccc1,outcome,[1],inactive
same,outcome,[11],inactive
same,outcome,[5],inactive
same,outcome,[7],inactive
same,outcome,[12],inactive
CC(Cc1ccc(O)c(O)c1)C(C)Cc1ccc(O)c(O)c1 (stereo not drawn),AC50,[4],19.3 µM (active)
same,AC50,[9],6.87 µM (active)
same,outcome,[6],inactive
same,outcome,[7],inactive
FC(F)(F)C(F)(F)C(F)(F)CI,outcome,[13],inactive
same,outcome,[14],inactive
same,outcome,[2],inactive
same,outcome,[3],inactive
same,outcome,[15],inactive
same,outcome,[10],inactive
same,outcome,[6],inactive
same,outcome,[8],inactive
same,outcome,[12],inactive
same,outcome,[16],inactive
same,outcome,[17],inactive
same,outcome,[18],inactive
same,outcome,[19],inactive
same,outcome,[20],inactive
Nc1ccc(S(=O)(=O)Nc2nccs2)cc1,outcome,[1],inactive
same,outcome,[11],inactive
same,outcome,[4],inactive
same,outcome,[5],inactive
same,outcome,[10],inactive
same,outcome,[8],inactive
CCN(Cc1cccc(S(=O)(=O)O)c1)c1ccc(C(=C2C=CC(=[N+](CC)Cc3cccc(S(=O)(=O)O)c3)C=C2)c2ccc(O)cc2S(=O)(=O)[O-])cc1,outcome,[1],inactive
same,outcome,[11],inactive
same,outcome,[4],inactive
same,outcome,[9],inactive
same,outcome,[10],inactive
same,outcome,[6],inactive
same,outcome,[7],inactive
same,outcome,[8],inactive
C1COCCN1,outcome,[1],inactive
same,outcome,[11],inactive
same,outcome,[2],inactive
same,outcome,[3],inactive
same,outcome,[9],inactive
same,outcome,[10],inactive
same,outcome,[6],inactive
same,outcome,[7],inactive
same,outcome,[8],inactive
same,outcome,[12],inactive
C(=C(c1ccccc1)c1ccccc1)c1ccccc1,outcome,[11],inactive
same,outcome,[4],inactive
same,AC50,[9],7.71 µM (active)
same,outcome,[5],inactive
same,outcome,[10],inactive
same,outcome,[7],inactive
same,AC50,[8],6.11 µM (active)
same,outcome,[12],inactive
COC(=O)C1CCC(C(=O)OC)CC1 (stereo not drawn),outcome,[1],inactive
same,outcome,[11],inactive
same,outcome,[2],inactive
same,outcome,[4],inactive
same,outcome,[5],inactive
same,outcome,[7],inactive
same,outcome,[8],inactive
same,outcome,[12],inactive
CC(C)OC(=O)c1ccccc1C(=O)OC(C)C,outcome,[2],inactive
same,outcome,[3],inactive
same,AC50,[4],100 µM (active)
same,outcome,[5],inactive
same,outcome,[10],inactive
same,outcome,[7],inactive
same,AC50,[8],18.9 µM (active)
CC(C)(C)c1ccc(OC2CCCCC2O)cc1 (stereo not drawn),outcome,[11],inactive
same,outcome,[2],inactive
same,outcome,[3],inactive
same,AC50,[4],28.4 µM (active)
same,AC50,[9],2.96 µM (active)
same,outcome,[10],inactive
same,outcome,[6],inactive
same,AC50,[7],26.2 µM (active)
same,outcome,[8],inactive
same,outcome,[12],inactive
[Co],outcome,[3],inactive
same,outcome,[4],inactive
same,outcome,[5],inactive
same,outcome,[10],inactive
same,outcome,[6],inactive
same,outcome,[7],inactive
same,outcome,[8],inactive
same,outcome,[12],inactive
